Results on 39 compounds are retold here after PubChem BioAssay.

For orientation: inhibition means the change of the read-out against control, counted positive when it falls.

Activity calls are given as the source filed them. No rule for the calls is given here.

In the test the target is L-lactate dehydrogenase (Plasmodium falciparum (isolate CDC / Honduras)) (UniProt Q27743). The test can be described thus: PfLDH activity inhibition – cell lysate, 3D7 strain, counter-screen for P. falciparum growth inhibition project (AID 2304).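 Also: 0% = vehicle and 100% = reference inhibitor.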 The settings on record: P. falciparum 3D7 crude extract, LDH APAD/NBT absorbance; at 2 µM; hits give high values. Background: A counterscreen serves to expose hits that act by an unwanted route or on another target.
L-lactate dehydrogenase (Plasmodium falciparum (isolate CDC / Honduras)), sequence (Q27743 whole entry, looked up): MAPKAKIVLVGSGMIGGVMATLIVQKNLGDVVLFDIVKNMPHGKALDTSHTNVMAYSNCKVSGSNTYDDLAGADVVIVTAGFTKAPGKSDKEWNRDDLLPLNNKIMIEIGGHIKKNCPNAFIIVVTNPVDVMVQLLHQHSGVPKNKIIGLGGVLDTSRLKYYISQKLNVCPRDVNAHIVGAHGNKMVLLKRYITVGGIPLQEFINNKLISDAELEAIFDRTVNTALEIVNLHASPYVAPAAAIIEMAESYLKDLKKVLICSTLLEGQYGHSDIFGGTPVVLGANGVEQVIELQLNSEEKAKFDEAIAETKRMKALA
In the case of `N#Cc1ccc2c(c1)CN(C1CCC(NC(=O)c3cc(-c4ccc(Cl)cc4)cs3)CC1)CCC2` (centres undefined), the inhibition is 0% (inactive).
The figure for `O=C(Nc1ccc(-c2nc3ccccc3[nH]2)cc1)C1CCN(Cc2ccc(F)cc2)CC1` is 1% (inactive).
The figure for `OC(CNCCCCCCNCC(O)c1ccc(Cl)c(Cl)c1)c1ccc(Cl)c(Cl)c1` (centres undefined) is -5% (inactive); for `S=C(NCCc1ccccc1)Nc1ccc2ncsc2c1` it is -3% (inactive); for `COc1ccc2ncc(C#N)c(CCN3CCC(NCc4ccc5c(c4)OCCO5)CC3)c2c1` it is -4% (inactive).
For the compound `CN(C)c1nc2cc(-n3cnc4cc(-c5ccc(Cl)cc5)sc4c3=O)ccc2n1CCCN1CCCC1`, the inhibition was 2% (inactive).
Then `CCOc1ccc(-c2nonc2NC(=O)c2ccccc2F)cc1OCC`, with 0% (inactive).
In the case of `Nc1cccc(CNCc2cccc(-c3cccc(-c4nc5ccc(C(F)(F)F)cc5[nH]4)c3)c2)c1`, the inhibition is 1% (inactive).
As for `CN(C)CCOc1ccc(/C(=C(/CCCn2ccnc2)c2ccccc2)c2ccc(O)cc2)cc1`, the inhibition was 3% (inactive).
With `N#Cc1ccc(NC(=NC2CCCc3ccccc32)Nc2ccc(-c3ccccc3)cc2)c(O)c1` (centres undefined), the inhibition is 3% (inactive).
Then `Cc1ccc(NC(=O)Nc2ccc(Cl)c(C(F)(F)F)c2)cc1-c1ccc(C(=O)Nc2ccncc2)cc1`, with 3% (inactive); and `COc1cc2nc(Nc3ccc(N4CCOCC4)cc3)nc(N)c2cc1OC`, with -3% (inactive).
Then `COc1ccc(CNC2CCN(C)CC2)cc1-c1ccc(S(=O)(=O)NCC2CCCO2)s1` (centres undefined), with 5% (inactive); and `COc1ccc2nccc([C@@H](O)CN3CCC(NC(=O)C(=Cc4ccc(C#N)cc4)c4ccc(-c5ccccc5)cc4)CC3)c2c1`, with -5% (inactive); and `Cc1ccc(C(=O)Nc2cccc(CN3CCCN(Cc4ccc(O)cc4)CC3)c2)s1`, with -4% (inactive).
`FC(F)(F)c1ccc2nc(-c3ccc(-c4ccc(CNCCN5CCNCC5)cc4)s3)[nH]c2c1`: the inhibition was -2% (inactive).
In the case of `O=C(NCCN1CCOCC1)c1ccc(O)c(-c2cccc(C(F)(F)F)c2)c1`, the inhibition was 3% (inactive).
For the compound `CCc1nonc1NC(=O)c1oc2c(C)c(C)ccc2c1C`, the inhibition is -3% (inactive).
In the case of `CCc1cn2c3c(cc(C(=O)N[C@@H](Cc4ccccc4)[C@H](O)CNCc4ccc(C)cc4)cc13)N(C)S(=O)(=O)CC2`, the inhibition is 5% (inactive).
Take `CCc1cccc2c(C#N)cn(CC(=O)NCCc3ccccc3)c12`: the inhibition is 2% (inactive).
The figure for `CN(C)c1ccc(CN2CCC(NC(=O)c3ccc(-c4cccc(C(F)(F)F)c4)s3)CC2)cc1` is -4% (inactive); for `CN(C)CCOc1cc(NC(=O)Nc2ccc(-c3ccncc3)c(Cl)c2)ccc1I` it is 4% (inactive).
As to `FC(F)(F)c1cccc(CNCC2CCN(Cc3ccc4c(c3)OCO4)CC2)c1`, the inhibition was 1% (inactive).
Take `CN1c2ccccc2Sc2cc(CNCCSCCNCc3ccc4c(c3)Sc3ccccc3N4C)ccc21`: the inhibition was 0% (inactive).
Regarding `CCc1c(C)nc(-n2nc(C)cc2NC(=O)CCc2ccccc2)[nH]c1=O`, the inhibition is -1% (inactive).
Then `CCc1ccc(-c2cnc(N)c3cc(-c4ccnc(N)n4)ccc23)cc1`, with 0% (inactive); and `COc1cc(SC)c(Br)cc1-c1nc2ccncc2[nH]1`, with -1% (inactive); and `COc1cccc(C2(c3cccc(OC)c3)N=C(N)N(CCCc3ccccc3)C2=O)c1`, with 4% (inactive).
For `COc1cccc(CNc2ncc(-c3ccsc3)c(-c3nccs3)n2)c1`, the inhibition is 3% (inactive).
In the case of `COc1cc(C(=O)Nc2cccc(-c3cn4cccc(C)c4n3)c2)cc(OC)c1OC`, the inhibition is -1% (inactive).
In the case of `Cc1cccc2[nH]c(-c3ccc(-c4cccc(CNCCN5CCNCC5)c4)cc3)nc12`, the inhibition is 1% (inactive).
`Cc1c(NCCCNCc2cc(Cl)cc(Cl)c2Cl)[nH]c2ccccc2c1=O`: the inhibition is -2% (inactive).
Regarding `CC1CCC2(CC1)N=C(N)N=C(N)N2OCc1ccc(Br)c2ccccc12` (centres undefined), the inhibition was -4% (inactive).
With `Cc1cc(NC(=O)Nc2ccc(Cl)cc2F)c2ccccc2n1`, the inhibition is 2% (inactive).
As to `COc1ccc(NCc2cccc(-c3cccc(CNCCc4ccccc4)c3)c2)cc1`, the inhibition was 0% (inactive).
The figure for `CCC(=O)N(c1ccccc1)C1CCN(CCCC(NC(=O)c2cc(C(F)(F)F)cc(C(F)(F)F)c2)c2ccc(Cl)c(Cl)c2)CC1` (centres undefined) is 0% (inactive).
Take `N#Cc1ccc(NC(=O)c2ccc(C(=O)NCCCCN3CCC(c4ccc5c(c4OCCOC4CCCCO4)CCCC5)CC3)cc2)cc1` (centres undefined): the inhibition is -6% (inactive).
As to `O=c1cc(NCCCNCc2ccc(C(F)(F)F)c(F)c2)[nH]c2ccccc12`, the inhibition was 4% (inactive).
With `CN1CCN(CCCN(Cc2ccc(-c3ccc(CNCc4ccc5c(c4)OCO5)cc3)cc2)C(=O)Nc2ccccc2)CC1`, the inhibition was -3% (inactive).
